Test results published in ChEMBL document CHEMBL3988442, “University of Dundee, Small-Polar-MMV Screening Library” (2021).
Among all 48,000 compounds or so, about 13,000 (27%) showed an effect of 50% or more. The list shows a part of the results.

Tested on: Wolbachia pipientis
Experiment: Anti-Wolbachia Cell-Based Screen
Format: functional
Design: scale not given: in the data most compounds retested in dose-response had high values
Settings: 5 µM

Compound	Percent Effect [%]
CN(Cc1ccc(-n2cccn2)cc1)Cc1ncc[nH]1	-13.82
O=C(CSCc1ccccn1)NCC1CCN(C2CC2)C1 (stereo not given)	21.4
O=C(NCCCn1ccnc1)c1csc2c1CCCC2	4.867
CC(C)CN1CCN(C(=O)c2cccnc2-n2cncn2)CC1	-9.606
CC(C)(C)CC(=O)NCC(=O)NCC(O)c1ccc2ccccc2c1 (stereo not given)	2.35
CNC(=O)c1cc(NC(=O)Nc2cnn(CC(C)C)c2)ccc1F	106.8
N#Cc1ccc(OCC(O)CN2CCC(Cn3cccn3)CC2)cc1 (stereo not given)	137.4
Cc1ccc(CNC(CN2CCN(C)CC2)c2ccccc2)cc1 (stereo not given)	3.62
Cc1ccc(=O)n(CC(=O)N(C)Cc2csc(-c3cccs3)n2)n1	-12.57
Cc1ccc(CN2CCCC3(CCCN3S(C)(=O)=O)C2)s1.O=C(O)C(F)(F)F (stereo not given)	2.867
O=C(c1cccnc1-n1cncn1)N1CCN(c2ccccc2)CC1	-6.157
CC(=O)NCCNC(=O)N(C)Cc1ccc2c(c1)OCCO2	1.28
CS(=O)(=O)NC1CCCN(C(=O)NCc2cccc(F)c2)C1 (stereo not given)	119.2
Cc1ncc(C(=O)N2CCC(N3C[C@@H](C)O[C@@H](C)C3)CC2)c(=O)[nH]1	-16.5
Cc1nc(NC(=O)C2(C)CN(C)CCO2)sc1C.Cl (stereo not given)	123.3
Cn1cc(C2CCCN2C(=O)c2cnc(C3CC3)s2)cn1 (stereo not given)	90.11
CC(C)C(C)NC(=O)Nc1ccc(CC(N)=O)cc1 (stereo not given)	98.71
COC(=O)CSCc1noc(-c2ccc(Cl)cc2)n1	23.78
NC(=O)NC(CC(=O)NCCc1cccc(F)c1)c1ccccc1 (stereo not given)	-0.165
CCOc1ccc(CNCCCn2ccnc2)cc1OC	-15.55
O=C(NCC1(O)CCC1)c1cccc(-n2cccn2)c1	119.5
CCC1=N[C@@]2(CC[C@@H]3CN(C(=O)NCc4ccccc4)C[C@@H]32)C(=O)N1C	-13.65
Cc1ccc2[nH]c(CN(C)Cc3ccccc3C(=O)O)nc2c1	-3.287
CCOc1ccccc1C(CC(=O)O)NC(C)=O (stereo not given)	10.47
CCOCCC(=O)N(C)c1ccc(F)c(Cl)c1	-4.782

Compound	Percent Effect [%]
Cc1cc(C)nc(NCCSc2cnn[nH]2)n1	5.167
CN(C)C(=O)c1n[nH]c2c1CN(CC1CCCCC1)C2.O=C(O)C(F)(F)F.O=C(O)C(F)(F)F	93.81
CCC(C(=O)NCCc1ccn(-c2ccccc2)n1)N1CCCC1=O (stereo not given)	2.511
O=C(NCC(CO)Cc1cccc(OC(F)(F)F)c1)c1cnccn1 (stereo not given)	103
CS(=O)(=O)N1CC(c2ncn3ccccc23)C1	16
Cc1cc(C2CCCN2C(=O)NCc2cccc(F)c2)on1 (stereo not given)	-2.715
CCC[C@H]1CN(c2nccc(NCC)n2)C[C@@H]1NS(=O)(=O)N(C)C	9.452
N#Cc1cccnc1N1CCCC(CO)(CCOc2ccccc2)C1 (stereo not given)	0.3876
O=C(Cn1cc(I)cn1)N1CCc2ccccc2C1	13.89
CCCc1nnc(NC2CCN(CCO)CC2)o1	-14.34
COc1ccc(Oc2nccnc2C2CCN(C(C)=O)CC2)cc1	88.85
O=C(NC[C@@H]1CCCO1)c1cccnc1N1CCCC1c1ccccc1 (stereo not given in full)	120.1
Cn1ccnc1-c1cccc(NC(=O)NCCN2CCOCC2)c1	1.066
Cc1ncc(CN2CC[C@@](C)(O)[C@H](Oc3cccc(F)c3)C2)cn1	104.1
CCc1nc(C2CCCN2Cc2noc(Cc3ccccc3)n2)no1 (stereo not given)	-2.758
Cc1cc2occ(CC(=O)N3CCC4(CCCN(C)C4=O)C3)c2cc1Cl (stereo not given)	-29.71
CCN1CCCC(CNC(=O)C2(c3cc(C)cc(C)c3)CCC2)C1 (stereo not given)	97.54
Cn1cc(CN2CC[C@H]3C[C@H](c4nc(C5CC5)cs4)O[C@@H]3C2)cn1	15.37
CCN1CC[C@@]2(C(=O)N(C)C)CCN(S(=O)(=O)c3ccccc3)CC[C@@H]12.O=C(O)C(F)(F)F	1.516
CCS(=O)(=O)N1CCCn2nnc(Cn3cccc3)c2C1	97.66
CCN(CC)C(=O)[C@@H]1C[C@H](N)CN1C(=O)c1cc2c([nH]c1=O)CCC2	-7.026
O=C(NCCOc1ccc2c(c1)OCO2)C1CC(=O)N(C2CC2)C1 (stereo not given)	106.6
CC(C)[C@@H]1CN(C(=O)NCCc2ccccc2)C[C@H]1NS(=O)(=O)N(C)C	-13.11
CNCC(=O)N1CCCC(c2cccc(Nc3nc(C)cc(C)n3)n2)C1 (stereo not given)	-17.94
CNC(=O)c1cccc(C2CNCCN2C(C)=O)c1 (stereo not given)	-19.14

Compound	Percent Effect [%]
CCc1nc(CNC(=O)Nc2nc(COC)cs2)cs1	-11.4
CN(CCCc1nccn1C)c1nccc(N2CCC(O)C2)n1 (stereo not given)	13.17
CC(C)[C@@H]1CN(C(=O)c2ccc3c(c2)CCCO3)C[C@H]1NS(C)(=O)=O	0.04909
Cc1cccc(C(=O)N2CCn3cnc(COCC4CC4)c3C2)n1	-8.525
O=C(NCc1ccc(Cl)cc1Cl)NCC1(O)CCSC1 (stereo not given)	-14.06
CN(C)C(=O)CCC1CCCN(Cc2cccc(-c3ccccn3)c2)C1 (stereo not given)	9.493
O=C(O)C(F)(F)F.O=C(O)C(F)(F)F.c1ccc(OCc2n[nH]c3c2CN(Cc2cccs2)C3)nc1	-9.854
COCC1CN(Cc2ccoc2)Cc2cn(CC3CCCC3)nc21 (stereo not given)	-3.642
CC(C)C1CN(S(=O)(=O)Cc2cccc(C#N)c2)CCS1 (stereo not given)	-6.809
Cc1ccccc1C(C)(C)CNC(=O)CN(C)c1cnccn1	6.052
Cc1ncsc1C(=O)N(C)Cc1ccc(Br)o1	23.63
CC(C)(C)C(=O)N1C[C@@H]2COC[C@]2(c2nnc(C3CC3)o2)C1	1.473
Nc1ncc(-c2ccc(Cl)cc2)c(C2CCCNC2)n1 (stereo not given)	110.4
C[C@@H]1CN(C(=O)c2ccc(Br)cc2F)CC(C(N)=O)O1 (stereo not given in full)	-4.259
Cc1cnc(CNc2ccccc2CN(C)C(=O)c2cccs2)o1	6.302
CN(C)c1nccc(NCc2cc(-c3cccs3)n[nH]2)n1	108.4
Cc1csc(C(=O)N2CC[C@H](Oc3cccnc3C)[C@@H](O)CC2)c1	110.7
Cc1cc(NC(=O)C(C)N2CCCN(c3nccs3)CC2)on1 (stereo not given)	-9.765
Cc1ccoc1C(=O)N1CCO[C@H]2[C@H](OCC3CCOCC3)CC[C@@H]21	-7.099
COCCC(=O)N1CCC(c2cncc(Oc3cccnc3)n2)CC1	116.7
O=C(O)CCn1ccc2c(nnc3c(-c4ccc(F)cc4)cnn32)c1=O	102.5
Fc1ccc(CN2CCOC[C@H](Oc3cccnc3)C2)cc1	4.64
Cc1ccc2nc(CN3CCCCC3C(=O)N3CCOCC3)cn2c1 (stereo not given)	89.82
CC1CN(C(=O)NCCCn2cncn2)CCO1 (stereo not given)	-6.452
CCC(C)CN(C)C(=O)NCc1ccccc1-n1cccn1 (stereo not given)	-6.014
